Inconclusive results are not listed. Activity calls are given as the source filed them. Unless noted, calls come from the whole dose curve; as a rule, active = well fitted curve in the direction sought with a large enough effect in the repeat runs; inconclusive = weak or mixed curves; inactive = no such curve, though single readings can be large; an effect the other way counts as inactive or inconclusive.
How the values were obtained:
[1] = biological target: Luciferin 4-monooxygenase (Photinus pyralis) (UniProt P08659); experiment: qHTS assay to identify small molecule inhibitors of firefly luciferase (AID 1224835); note: nearly all actives have a fitted effect of over 25% in size
Luciferin 4-monooxygenase (Photinus pyralis), sequence (P08659 whole entry, looked up): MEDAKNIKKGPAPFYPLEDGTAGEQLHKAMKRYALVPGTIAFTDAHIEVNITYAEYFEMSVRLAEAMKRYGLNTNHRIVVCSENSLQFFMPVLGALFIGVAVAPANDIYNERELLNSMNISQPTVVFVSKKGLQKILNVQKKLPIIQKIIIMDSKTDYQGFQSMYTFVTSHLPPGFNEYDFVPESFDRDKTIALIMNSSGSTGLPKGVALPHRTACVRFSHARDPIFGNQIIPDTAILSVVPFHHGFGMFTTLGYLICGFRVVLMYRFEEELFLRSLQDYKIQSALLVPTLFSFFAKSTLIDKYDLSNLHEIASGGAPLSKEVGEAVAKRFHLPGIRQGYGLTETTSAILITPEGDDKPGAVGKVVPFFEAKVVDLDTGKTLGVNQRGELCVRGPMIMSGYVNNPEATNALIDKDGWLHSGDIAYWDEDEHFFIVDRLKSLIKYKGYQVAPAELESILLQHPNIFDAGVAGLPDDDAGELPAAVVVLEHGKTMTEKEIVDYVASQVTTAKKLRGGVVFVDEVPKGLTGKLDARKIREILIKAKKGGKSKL
Outline: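 Quantitative HTS format; KM concentrations of both substrates. Purified P. pyralis FLuc activity quantified from luminescence images.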

[2] = qHTS assay to identify small molecule agonists of the constitutive androstane receptor (CAR) signaling pathway - cell viability counter screen (AID 1224836); note: nearly all actives have a fitted effect of over 45% in size
Outline: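 Fluorescence from CellTiter-Fluor indicates live cells after 23 h exposure. The human hepatoma line expresses hCAR and a CYP2B6-2.2kb reporter. Incubation medium contains 0.75 uM PK11195 (final).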

[3] = biological target: Nuclear receptor subfamily 1 group I member 3 (Homo sapiens) (UniProt Q14994); experiment: qHTS assay to identify small molecule antagonists of the constitutive androstane receptor (CAR) signaling pathway (AID 1224838);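 note: HepG2 cells stably expressing hCAR with CYP2B6 luciferase reporter stimulated by CITCO; nearly all actives have a fitted effect of over 40% in size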
Nuclear receptor subfamily 1 group I member 3 (Homo sapiens), sequence (Q14994 whole entry, looked up): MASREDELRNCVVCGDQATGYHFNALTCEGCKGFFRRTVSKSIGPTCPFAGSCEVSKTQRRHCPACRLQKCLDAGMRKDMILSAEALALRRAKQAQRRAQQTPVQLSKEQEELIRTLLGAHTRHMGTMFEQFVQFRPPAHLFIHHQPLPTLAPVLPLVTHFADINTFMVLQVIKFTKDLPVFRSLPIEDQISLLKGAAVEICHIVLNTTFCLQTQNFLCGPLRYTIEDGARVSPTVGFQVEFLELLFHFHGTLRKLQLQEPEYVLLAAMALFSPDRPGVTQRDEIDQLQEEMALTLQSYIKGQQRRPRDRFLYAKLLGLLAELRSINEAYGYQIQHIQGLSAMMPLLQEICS
Outline: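 Quantitative HTS in double-stable HepG2-CYP2B6-hCAR cells. After 4 h plating, cells get compound (15 concentrations) and CITCO at 50 nM final, incubate 24 h at 37 C, then ONE-Glo luminescence is read.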

[4] = biological target: Nuclear receptor subfamily 1 group I member 3 (Homo sapiens) (UniProt Q14994); experiment: qHTS assay to identify small molecule agonists of the constitutive androstane receptor (CAR) signaling pathway (AID 1224839);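 note: HepG2 cells stably carrying human CAR and a CYP2B6 luciferase reporter; nearly all actives have a fitted effect of over 15% in size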
Outline: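 Stable hCAR/CYP2B6-2.2kb HepG2 line in DMEM with 10% FBS; compounds (15 concentrations) and 0.75 uM PK11195 final, 24 h at 37 C/5% CO2, then ONE-Glo luminescence after 30 min.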

[5] = qHTS assay to identify small molecule antagonists of the estrogen related receptor signaling pathway with the pleiotropic PPARgamma coactivator (PGC) from Tox21 10K library - cell viability counter screen (AID 1224840; active = well fitted cell-killing curve with a large enough effect in the repeat runs, not every such curve was filed as active; note: nearly all actives have a fitted effect of over 40% in size)
Outline: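 Compounds in DMSO, alongside positive and negative controls, were pinned onto PGC/ERR cells (2,000 per well). Exposure lasted 17.5 hours at 37 C, followed by a 30-minute CellTiter-Fluor incubation and fluorescence reading.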

[6] = qHTS assay to identify small molecule antagonists of the estrogen related receptor signaling pathway with the pleiotropic PPARgamma coactivator (PGC) from Tox21 10K library (AID 1224841; call rule not given here; note: actives are mostly falling curves and most rising ones were filed inactive; nearly all actives have a fitted effect of over 50% in size)
Outline: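 Compound exposure ran 18 hours at 37 C in PGC/ERR cells (2,000/well) that had first rested 6 hours in a 37 C/5% CO2 incubator. Luciferase activity was then detected with One-Glo after a 30-minute room-temperature step.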

[7] = qHTS assay to identify small molecule agonists of the estrogen related receptor signaling pathway with the pleiotropic PPARgamma coactivator (PGC) from Tox21 10K library (AID 1224842); note: nearly all actives have a fitted effect of over 15% in size
Outline: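 PGC/ERR reporter cells (NTP line) were seeded 2,000 per well, rested 6 h at 37 C/5% CO2, then pin-dosed with compounds in DMSO for 18 h at 37 C; luciferase read by One-Glo luminescence after 30 min at room temperature.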

[8] = qHTS assay to identify small molecule agonists of the hypoxia (HIF-1) signaling pathway - cell viability counter screen (AID 1224844; calls by dose curve; note: nearly all actives have a fitted effect of over 50% in size)
Outline: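 Luminescent ATP content (CellTiter-Glo, 30 min, room temperature) served as the viability measure in HRE-bla ME-180 cells exposed to compounds for 17 hrs in low-serum medium (0.5% dialyzed FBS).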

[9] = qHTS assay to identify small molecule agonists of H2AX (AID 1224845; active = well fitted activation curve with a large enough effect in the signal ratio in the repeat runs, not every such curve was filed as active; the % refers to the signal ratio)
Outline: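 Wild-type CHO-K1 cells plated overnight, then exposed 3 hr at 37C to compounds at 15 concentrations (0.76% DMSO). Lysed, then HTRF anti-pH2AX(S139)-cryptate/anti-H2AX-d2 detection after 24 hr at room temperature; emissions 665 and 620 nm.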

[10] = qHTS assay to identify small molecule agonists of the hypoxia (HIF-1) signaling pathway (AID 1224846; active = well fitted activation curve with a large enough effect in the signal ratio in the repeat runs, not every such curve was filed as active; the % refers to the signal ratio)
Outline: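 Measured by blue/green FRET after loading CCF4-AM: beta-lactamase expressed from a hypoxia response element in ME-180 cells. Test agents were delivered in DMSO and left 17 hrs; cells had been plated 5 hrs earlier in low-serum (0.5% dialyzed FBS) medium.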

[11] = qHTS assay to identify small molecule agonists of H2AX - cell viability counter screen (AID 1224847; calls by dose curve; note: top concentration of the series differs between compounds; nearly all actives have a fitted effect of over 30% in size)
Outline: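 Viability of CHO-K1 (wild type) cells after 3 hr compound exposure was measured by CellTiter-Glo luminescence.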

[12] = qHTS assay to identify small molecule antagonists of the estrogen related receptor (ERR) signaling pathway from Tox21 library (AID 1224848); note: nearly all actives have a fitted effect of over 50% in size
Outline: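 Cells: ERR line, 2,000/well; 6 h preincubation 37 C/5% CO2. Cpd in DMSO via pin tool; 18 h, 37 C. ONE-Glo, 30 min RT, luminescence.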

[13] = qHTS assay to identify small molecule agonists of the estrogen related receptor (ERR) signaling pathway from Tox21 library (AID 1224849; calls by dose curve; note: nearly all actives have a fitted effect of over 15% in size); conditions: ERR reporter cell line, ONE-Glo luciferase, 18 h; at 92.4 µM (top of the series) unless noted
Outline: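 We plated ERR reporter cells, waited 6 h, added compounds in DMSO by pin tool and incubated them 18 h at 37 C. ONE-Glo was then added and luminescence read after 30 min.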

[14] = qHTS RealTime-Glo MT Cell Viability Assay in HepG2 cells - 24 hour (AID 1224867); note: nearly all actives have a fitted effect of over 50% in size
Outline: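 HepG2 suspension premixed with RealTime-Glo reagents is plated at 600 cells per well and left 5 h at 37 C/5% CO2. Compounds in DMSO then go in, and bioluminescence reflecting viable cell number is recorded over 40 h.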

[15] = qHTS RealTime-Glo MT Cell Viability Assay in HEK293 cells - 32 hour (AID 1224868)
Outline: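 Reads taken at 0, 8, 16, 24, 32 and 40 h from the same wells. HEK293 cells (600/well) carried RealTime-Glo reagents from seeding, with compound added after a 5 h settle at 37 C.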

[16] = A CellTox Green Cytotoxicity Assay to monitor cytotoxicity in HEK293 cells - 0 hour (AID 1224869); note: nearly all actives have a fitted effect of over 50% in size
Outline: (§1)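 Each value comes from one timepoint of a single continuous run in which HEK293 cells with CellTox Green were exposed to compound for up to 40 h at 37 C, dye fluorescence rising with cell death.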

[17] = qHTS RealTime-Glo MT Cell Viability Assay in HepG2 cells - 40 hour (AID 1224870); note: nearly all actives have a fitted effect of over 50% in size
Outline: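 HepG2 cells mixed with RealTime-Glo MT reagents (NanoLuc plus cell-permeant prosubstrate) were seeded at 600 cells/well, incubated 5 h at 37 C/5% CO2, then pinned with compounds in DMSO; nonlytic luminescence tracked viability during 40 h treatment.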

[18] = A CellTox Green Cytotoxicity Assay to monitor cytotoxicity in HEK293 cells - 40 hour (AID 1224871); note: nearly all actives have a fitted effect of over 45% in size
Outline: as §1

[19] = biological target: Thyrotropin receptor (Homo sapiens) (UniProt P16473); experiment: qHTS assay to identify small molecule agonists of the thyroid stimulating hormone receptor (TSHR) signaling pathway (AID 1224843; calls by dose curve; note: nearly all actives have a fitted effect of over 45% in size)
Thyrotropin receptor (Homo sapiens), sequence (P16473 whole entry, looked up): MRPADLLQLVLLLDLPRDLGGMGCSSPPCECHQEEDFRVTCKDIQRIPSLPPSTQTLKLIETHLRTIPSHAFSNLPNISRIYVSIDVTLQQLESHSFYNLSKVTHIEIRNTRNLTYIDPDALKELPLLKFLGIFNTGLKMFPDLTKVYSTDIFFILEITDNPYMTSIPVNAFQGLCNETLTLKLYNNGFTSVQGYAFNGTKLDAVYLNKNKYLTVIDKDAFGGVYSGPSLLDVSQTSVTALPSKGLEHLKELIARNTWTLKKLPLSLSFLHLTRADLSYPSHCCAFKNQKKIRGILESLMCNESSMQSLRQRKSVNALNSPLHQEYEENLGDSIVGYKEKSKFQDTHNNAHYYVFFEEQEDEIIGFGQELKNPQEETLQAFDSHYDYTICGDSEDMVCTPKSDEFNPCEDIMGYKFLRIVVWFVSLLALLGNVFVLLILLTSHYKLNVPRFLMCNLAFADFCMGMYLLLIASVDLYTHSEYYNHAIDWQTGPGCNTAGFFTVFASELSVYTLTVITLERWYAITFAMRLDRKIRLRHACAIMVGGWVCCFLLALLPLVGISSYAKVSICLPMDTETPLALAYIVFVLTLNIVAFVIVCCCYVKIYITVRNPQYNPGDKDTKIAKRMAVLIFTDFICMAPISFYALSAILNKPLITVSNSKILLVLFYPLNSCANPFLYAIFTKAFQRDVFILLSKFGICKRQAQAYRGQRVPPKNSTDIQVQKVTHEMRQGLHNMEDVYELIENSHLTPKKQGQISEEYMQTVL
Outline: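 TSHR-expressing HEK293 cells (800 per well) were exposed to compounds for 30 min at room temperature. cAMP was then detected by HTRF competition with cAMP-d2 and anti-cAMP cryptate, read after 1 h at room temperature. Fifteen concentrations, triplicate.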
% is set by controls: 0 for no effect and ±100 for the full control effect.

C=C(C)C(=O)OCCOP(=O)(O)OCCOC(=O)C(=C)C
inactive: Potency [1] | Potency [2] | outcome [3] | Potency [4] | outcome [5] | Potency [6] | outcome [7] | outcome [8] | outcome [9] | outcome [10] | Potency [11] | Potency [12] | activity change, positive = activation [13] 5.76% | outcome [14] | Potency [15] | outcome [16] | outcome [17] | Potency [18]

O=S(=O)(O)CCN1CCN(CCO)CC1
inactive: Potency [1] | Potency [2] | outcome [3] | Potency [4] | outcome [5] | Potency [6] | outcome [7] | Potency [19] | outcome [8] | outcome [9] | outcome [10] | Potency [11] | Potency [12] | activity change, positive = activation [13] 9.7% | outcome [14] | Potency [15] | outcome [17] | Potency [18]

COP(=O)(OC)OC(c1ccc(Cl)cc1)P(=O)(OC)OC (stereo unspecified)
inactive: Potency [1] | Potency [2] | outcome [5] | Potency [6] | outcome [7] | outcome [8] | outcome [9] | outcome [10] | Potency [12] | activity change, positive = activation [13] 1.9% [at 42.5 µM] | outcome [14] | Potency [15] | outcome [16] | outcome [17] | Potency [18]

CC1=CCC(C(C)C)=CC1
inactive: Potency [1] | Potency [2] | outcome [3] | Potency [4] | outcome [5] | outcome [8] | outcome [9] | outcome [10] | Potency [11] | outcome [14] | Potency [15] | outcome [16] | outcome [17] | Potency [18]

COC(=O)c1ccccc1C(=O)c1ccc(OCCN2CCCCC2)cc1
inactive: Potency [1] | Potency [2] | outcome [3] | Potency [4] | outcome [5] | outcome [7] | Potency [19] | outcome [8] | outcome [9] | outcome [10] | Potency [11] | Potency [12] | activity change, positive = activation [13] 1.12% [at 42.5 µM] | Potency [15] | outcome [16] | outcome [17] | Potency [18]

CO[C@@H]1[C@@H](OC(N)=O)[C@@H](O)[C@H](Oc2ccc3c(O)c(NC(=O)c4ccc(O)c(CC=C(C)C)c4)c(=O)oc3c2C)OC1(C)C
inactive: Potency [1] | Potency [2] | Potency [4] | outcome [5] | outcome [7] | outcome [8] | outcome [9] | Potency [11] | activity change, positive = activation [13] -2.51% [at 42.5 µM] | outcome [14] | Potency [15] | outcome [16] | outcome [17] | Potency [18]

OCCC(F)(F)C(F)(F)C(F)(F)C(F)(F)C(F)(F)C(F)(F)C(F)(F)C(F)(F)F
inactive: Potency [1] | Potency [2] | outcome [3] | Potency [4] | outcome [5] | Potency [6] | outcome [9] | outcome [10] | outcome [14] | outcome [16] | outcome [17] | Potency [18]

CC(C)NCC(O)COc1ccc(COCCOC(C)C)cc1 (stereo unspecified)
inactive: Potency [1] | Potency [2] | outcome [3] | outcome [5] | Potency [19] | outcome [8] | outcome [9] | Potency [11] | outcome [14] | Potency [15] | outcome [16] | outcome [17] | Potency [18]

From PubChem BioAssay (Tox21)
